Each structure is given as a SMILES string. Values joined by “and” are separate entries in the source; they are usually repeats but may differ in a detail not shown here. Identical values can stand only once. Results filed as inconclusive are left out. Where a structure was tested more than once in an assay, its records may differ in their call. Active and inactive are the calls of the source. Unless noted, the call rests on the fitted dose curve; in most records, active means well fitted curve in the direction sought with a large enough effect in the repeat runs; inconclusive means weak or mixed curves; inactive means no such curve, though single readings can be large; an effect the other way counts as inactive or inconclusive.

The record followed here is PubChem BioAssay (Tox21).

A short description of assay [1]: qHTS assay to identify aromatase inhibitors - cell viability counter screen (AID 743084).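 Further: cells stimulated with testosterone during compound exposure; nearly all actives have a fitted effect of over 55% in size.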 Further: potency means the concentration at half of the fitted maximal effect.
Assay [2] concerns the target Aryl hydrocarbon receptor (Homo sapiens) (UniProt P35869). The assay is described as follows: qHTS assay to identify small molecule that activate the aryl hydrocarbon receptor (AhR) signaling pathway (AID 743085). Further: nearly all actives have a fitted effect of over 15% in size. Further: potency means the concentration at half of the fitted maximal effect.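 On activation: HG2L7.5c1 human HepG2 liver cells with stably integrated DRE-driven firefly reporter; series mostly up to about 70 µM.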 The method in brief: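 HepG2 cells (HG2L7.5c1) stably carrying a firefly luciferase reporter driven by 20 dioxin responsive elements were exposed to compound for 24 h at 37C after a 5 h settling period; luminescence rise (ONE-Glo) indicated activation.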
In general terms: Quantitative high-throughput screening tests each substance at several concentrations.

Assay [3] has as its target Peroxisome proliferator-activated receptor gamma (Homo sapiens) (UniProt P37231). Briefly: qHTS assay to identify small molecule agonists of the peroxisome proliferator-activated receptor gamma (PPARg) signaling pathway (AID 743094; active means well fitted activation curve with a large enough effect in the signal ratio in the repeat runs, not every such curve was filed as active; the % refers to the signal ratio). A digest of the protocol:
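HEK293H PPARg-bla cells, 5 h settle at 37C/5% CO2; compound (DMSO) 17 h, 37C; B/G FRET substrate 1 h RT; fluorescence intensity read-out. qHTS format.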

For assay [4] the target is unchanged. The assay is described as follows: qHTS assay to identify small molecule antagonists of the peroxisome proliferator-activated receptor gamma (PPARg) signaling pathway (AID 743191; calls by dose curve; further: nearly all actives have a fitted effect of over 30% in size; further: potency means the concentration at half of the fitted maximal effect). A digest of the protocol:
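GeneBLAzer PPARg UAS-bla HEK293H cells carrying a UAS-driven beta-lactamase reporter were plated at 3000 cells/well, preincubated 5 h at 37C, then given compound for 17 h at 37C; LiveBLAzer B/G FRET substrate was read after 1 h at room temperature.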

Assay [5] is described as follows: qHTS assay for small molecule agonists of the antioxidant response element (ARE) signaling pathway (AID 743202; active means well fitted activation curve with a large enough effect in the signal ratio in the repeat runs, not every such curve was filed as active; the % refers to the signal ratio). The method in brief: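 Steps: seed ARE-bla HepG2 cells (2,000/well); incubate 5 h at 37 C; add compounds by pin tool; incubate 16 h at 37 C; add FRET substrate; read fluorescence after 2 h at RT.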
The nature of assay [6]: qHTS assay for small molecule agonists of the antioxidant response element (ARE) signaling pathway - cell viability counter screen (AID 743203; calls by dose curve; further: nearly all actives have a fitted effect of over 55% in size; further: potency means the concentration at half of the fitted maximal effect). The method in brief:
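Luminescence read-out (CellTiter-Glo, 30 min at room temperature) measured cell viability in the same wells as the ARE beta-lactamase reporter. HepG2 ARE-bla cells were treated with compounds for 16 hrs at 37C/5% CO2.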

A short description of assay [7]: qHTS assay to identify small molecule that activate the aryl hydrocarbon receptor (AhR) signaling pathway - cell viability counter screen (AID 743086). Further: nearly all actives have a fitted effect of over 45% in size. Further: potency means the concentration at half of the fitted maximal effect. The method in brief:
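HepG2-AhR-luc (HG2L7.5c1) cells, 4000/well, were preincubated 5 h at 37C, exposed to compound in qHTS format for 24 hr at 37C, then given CellTiter-Fluor for 30 min; viability was read as fluorescence in the reporter wells.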

Assay [8] can be described thus: qHTS assay to identify small molecule antagonists of the peroxisome proliferator-activated receptor gamma (PPARg) signaling pathway - cell viability counter screen (AID 743194). Further: nearly all actives have a fitted effect of over 55% in size. Further: potency means the concentration at half of the fitted maximal effect. Particulars: Potency: co-treated with 50 nM rosiglitazone unless noted. A digest of the protocol: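 PPARg-UAS-bla HEK293H cells were plated, rested 5 h at 37 C, then treated with compounds plus rosiglitazone (50 nM final) for 17 h at 37 C; viability was then read by CellTiter-Glo luminescence after 30 min at room temperature.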

The nature of assay [9]: qHTS assay for small molecule activators of the heat shock response signaling pathway - cell viability counter screen (AID 743209). Further: nearly all actives have a fitted effect of over 50% in size. Further: potency means the concentration at half of the fitted maximal effect. A digest of the protocol:
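HSE-bla HeLa; 1500 cells/well; overnight 37 C, 5% CO2; compound 5 h 37 C; LiveBLAzer B/G substrate 2.5 h RT; CellTiter-Glo 30 min RT; luminescence.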

The nature of assay [10]: qHTS assay for small molecule activators of the heat shock response signaling pathway (AID 743210; active means well fitted activation curve with a large enough effect in the signal ratio in the repeat runs, with a control signal flat, not every such curve was filed as active; the % refers to the signal ratio;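 further: HeLa cells with beta-lactamase reporter driven by heat shock elements; series mostly up to about 63 µM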). A digest of the protocol:
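Activation of heat shock element-controlled beta-lactamase expression is measured in HeLa cells by LiveBLAzer FRET fluorescence, with compound exposure lasting 5 h at 37 C and substrate loading 2.5 h at room temperature.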

Sequence of Aryl hydrocarbon receptor (Homo sapiens) (P35869 whole entry, looked up): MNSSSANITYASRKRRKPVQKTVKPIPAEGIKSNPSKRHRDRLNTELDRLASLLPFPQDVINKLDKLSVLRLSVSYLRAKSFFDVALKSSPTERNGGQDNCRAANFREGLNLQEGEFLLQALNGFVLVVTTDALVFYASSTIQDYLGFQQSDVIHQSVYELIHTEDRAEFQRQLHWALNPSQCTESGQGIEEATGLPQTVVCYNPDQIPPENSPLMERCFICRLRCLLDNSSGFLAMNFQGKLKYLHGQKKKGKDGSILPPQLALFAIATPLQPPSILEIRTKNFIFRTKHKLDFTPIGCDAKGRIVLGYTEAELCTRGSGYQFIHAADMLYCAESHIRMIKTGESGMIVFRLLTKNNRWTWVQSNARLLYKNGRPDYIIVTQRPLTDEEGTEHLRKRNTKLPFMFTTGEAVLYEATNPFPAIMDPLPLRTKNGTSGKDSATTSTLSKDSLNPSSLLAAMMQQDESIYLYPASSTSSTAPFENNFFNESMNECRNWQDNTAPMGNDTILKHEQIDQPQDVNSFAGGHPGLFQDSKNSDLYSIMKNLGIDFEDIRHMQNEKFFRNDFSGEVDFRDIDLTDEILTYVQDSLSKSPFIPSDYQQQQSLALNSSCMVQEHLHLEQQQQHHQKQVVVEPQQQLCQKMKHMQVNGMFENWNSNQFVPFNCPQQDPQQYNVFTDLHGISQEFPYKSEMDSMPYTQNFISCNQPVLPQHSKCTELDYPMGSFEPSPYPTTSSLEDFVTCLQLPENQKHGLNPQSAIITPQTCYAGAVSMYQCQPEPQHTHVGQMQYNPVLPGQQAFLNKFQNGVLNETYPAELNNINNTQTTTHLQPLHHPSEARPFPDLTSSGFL
Sequence of Peroxisome proliferator-activated receptor gamma (Homo sapiens) (P37231 whole entry, looked up): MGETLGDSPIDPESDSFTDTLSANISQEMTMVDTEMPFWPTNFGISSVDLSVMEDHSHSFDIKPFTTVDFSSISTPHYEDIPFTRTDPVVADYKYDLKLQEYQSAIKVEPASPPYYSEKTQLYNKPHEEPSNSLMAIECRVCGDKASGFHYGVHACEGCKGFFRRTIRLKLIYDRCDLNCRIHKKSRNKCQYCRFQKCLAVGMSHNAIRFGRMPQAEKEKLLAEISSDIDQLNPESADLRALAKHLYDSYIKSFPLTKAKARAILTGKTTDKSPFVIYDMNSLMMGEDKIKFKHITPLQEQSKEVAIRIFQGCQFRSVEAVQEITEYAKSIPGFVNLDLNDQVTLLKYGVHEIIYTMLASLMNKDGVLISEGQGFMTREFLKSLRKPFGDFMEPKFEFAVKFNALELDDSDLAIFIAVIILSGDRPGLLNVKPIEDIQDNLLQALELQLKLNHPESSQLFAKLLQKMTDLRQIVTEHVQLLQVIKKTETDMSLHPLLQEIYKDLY

As to `CNC(C)Cc1ccc2c(c1)OCO2` (stereo not drawn), the Potency result in assay [1], in assay [2], in assay [3], in [4], in assay [5] and in [6] was “inactive” each time.
Consider `CCC[CH2][Sn]([CH2]CCC)([CH2]CCC)[O]C(=O)c1ccccc1`, for which the Potency in [1] was 1.54 µM (active); in [7] it was 2.73 µM (active); in assay [8], 0.49 µM (active); in [6], 0.273 µM (active); in assay [9], 1.38 µM (active). Also, the Potency entry in assay [2] is “inactive”.
For the compound `N#CNC#N`, the Potency result in assay [1], in [2], in assay [3], in assay [4], in assay [5] and in [6] was “inactive” throughout. Further, the Potency result in assay [9] and in assay [10] was “inactive” each time.
Take `CCCCCCCCCBr`: the Potency result in assay [1], in [2], in assay [7], in assay [5], in assay [6] and in assay [9] was “inactive” in each case. In addition, the Potency entry in [10] is “inactive”.
As to `CC1(C)CN=C(NN=C(/C=C/c2ccc(C(F)(F)F)cc2)/C=C/c2ccc(C(F)(F)F)cc2)NC1`, the Potency in assay [1] is 13.7 µM (active); in assay [2] it was 1.22 µM (active); in assay [7], 27.3 µM (active); in [8], 9.77 µM (active); in assay [6], 8.63 µM (active); in assay [9], 24.5 µM (active).
On to `CCCCCCCCc1ccc(O)cc1`, for which the Potency is 21.8 µM (active) in [1] and 42.3 µM (active) in assay [9]. The Potency result in assay [2] and in assay [7] was “inactive” throughout.
For the compound `Cc1cc(C)cc(OP(=O)(Oc2cc(C)cc(C)c2)Oc2cc(C)cc(C)c2)c1`, the Potency result in assay [1], in assay [7], in assay [4], in assay [8], in [6] and in [9] was “inactive” throughout. For the same compound, the Potency entry in [10] was “inactive”. In assay [2], the Potency was 9.84 µM (active).
Consider `CCCCCCCCCCCCCC[P+](CCCCCC)(CCCCCC)CCCCCC` (tested in a mixture with another compound), for which the Potency in assay [1] is 6.11 µM (active); in assay [7], 27.3 µM (active); in assay [8], 0.49 µM (active); in assay [6] it was 10.9 µM (active); in assay [9], 3.47 µM (active). The Potency entry in assay [2] is “inactive”.
Consider `N#CSCSC#N`, for which the Potency in [1] was 12.5 µM (active) and 17.1 µM (active); in [8], 27.3 µM (active); in [6], 55.7 µM (active) and 48.1 µM (active); in assay [9], 19.9 µM (active) and 12.2 µM (active). In addition, the Potency result in assay [2] and in [7] was “inactive” in each case.
Take `Cc1cc(C(C)(C)c2cc(C)c(O)c(C)c2)cc(C)c1O`: the Potency was 26.4 µM (active) in assay [1], 52.7 µM (active) in [7] and 29.9 µM (active) in assay [4]. The Potency result in assay [2] and in assay [10] was “inactive” throughout.
Consider `O=[N+]([O-])c1ccc2ccc3cccc4ccc1c2c34`, for which the Potency result in assay [1], in [2], in [7], in [8], in [6] and in assay [9] was “inactive” in each case. In addition, the Potency entry in assay [10] is “inactive”.
On to `CCOP(=S)(OCC)OC(Cl)C(Cl)(Cl)Cl` (stereo not drawn), for which the Potency entry in assay [1], in assay [2], in [7], in assay [3], in assay [9] and in [10] was “inactive” each time.
With `C[C@@H]1O[C@@H](O[C@H]2C[C@@H](O)[C@]3(CO)[C@H]4[C@H](O)C[C@]5(C)[C@@H](C6=CC(=O)OC6)CC[C@]5(O)[C@@H]4CC[C@]3(O)C2)[C@H](O)[C@H](O)[C@H]1O`, the Potency entry in assay [1], in assay [2], in assay [7] and in assay [10] was “inactive” throughout. Further, the Potency in [8] is 13.1 nM (active) and 119 nM (active); in assay [6] it was 6.5 nM (active) and 133 nM (active); in assay [9], 20.8 nM (active) and 266 nM (active).
Turning to `[CH3][Hg][Cl]`, the Potency in [1] is 24.3 µM (active); in assay [8] it was 12.3 µM (active); in assay [6], 8.61 µM (active); in assay [9] it was 54.8 µM (active). Moreover, the Potency entry in assay [2] and in assay [7] was “inactive” in each case.
Turning to `Oc1ccc(C(c2ccc(O)cc2)(C(F)(F)F)C(F)(F)F)cc1`, the Potency in assay [1] is 60.8 µM (active); in assay [2], 6.86 µM (active); in assay [6], “inactive and 43.3 µM (active)”. The Potency entry in assay [3], in assay [9] and in assay [10] was “inactive” throughout.
Turning to `CCN`, the Potency result in [1], in assay [2], in assay [3], in assay [4], in assay [8] and in assay [5] was “inactive” in each case. Besides, the Potency result in [6] and in [9] was “inactive” throughout.
Turning to `ClCc1ccc(Cl)cc1Cl`, the Potency entry in assay [1], in assay [2], in [7], in assay [6], in [9] and in assay [10] was “inactive” in each case.
